Structures are written as SMILES. Results filed as inconclusive are left out. Active and inactive are the calls of the source. How the source made its calls, unless noted: active means hit-call score of the fitted dose curve at least 0.9, where 1 is the maximum; inconclusive means response in the unintended direction; inactive means score below 0.9.

Test [1] in a line: ATG_TAL_CIS: Attagene CIS-FACTORIAL HepG2 Assay for human TAL Basal Promoter (AID 2282966; active means hit-call score of the fitted dose curve at least 0.9, where 1 is the maximum; inactive means score below 0.9;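 further: background control endpoint measuring basal TAL promoter reporter mRNA not a specific factor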). Particulars: HepG2 Attagene cis-factorial TAL promoter reporter; actives raise or lower the signal. A digest of the protocol:
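Basal-promoter background-control endpoint from a multiplexed HepG2 reporter panel. Cells were exposed 24 h, then reporter mRNA was read by RT-PCR/CE fluorescence and fitted in both directions relative to DMSO.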

Test [2] can be described thus: ATG_TGFb_CIS: Attagene CIS-FACTORIAL HepG2 Assay for human Transforming Growth Factor (TGF) (AID 2282967; active means hit-call score of the fitted dose curve at least 0.9, where 1 is the maximum; inactive means score below 0.9). Particulars: HepG2 Attagene CIS TGFb reporter, mRNA transcription; actives raise or lower the signal. A digest of the protocol: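 HepG2 cells transiently transfected with cis-promoter-driven multiplexed reporter units; 24 h compound exposure. Reporter mRNA measured by RT-PCR, 6-FAM labeling, HpaI digestion and capillary electrophoresis; bidirectional fit versus DMSO baseline.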

The nature of test [3]: ATG_VDRE_CIS: Attagene CIS-FACTORIAL HepG2 Assay for human Vitamin D Receptor Element (VDRE) (AID 2282968; active means hit-call score of the fitted dose curve at least 0.9, where 1 is the maximum; inactive means score below 0.9). Particulars: HepG2 VDRE cis-reporter transcription, actives raise or lower the signal. A digest of the protocol:
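Compounds were applied for 24 h to HepG2 cells transfected with promoter-regulated reporter units. Total RNA was reverse-transcribed, and reporter amplicons were fluorescently labelled and sized by capillary electrophoresis.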

The target in test [4] is Estrogen receptor (Homo sapiens) (UniProt P03372). Kind of test: ATG_ERa_TRANS: Attagene TRANS-FACTORIAL HepG2 Assay for human Estrogen Receptor alpha (ERa) (AID 2282970). Particulars: HepG2 Attagene TRANS ERa GAL4 reporter, mRNA. A digest of the protocol: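 Gal4-fusion ERa transactivation, measured as reporter transcript level in transiently transfected HepG2 cells. Exposure 24 h; RT-PCR plus capillary electrophoresis with fluorescence detection.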
Sequence of Estrogen receptor (Homo sapiens) (P03372 whole entry, looked up, the tested form may be a part): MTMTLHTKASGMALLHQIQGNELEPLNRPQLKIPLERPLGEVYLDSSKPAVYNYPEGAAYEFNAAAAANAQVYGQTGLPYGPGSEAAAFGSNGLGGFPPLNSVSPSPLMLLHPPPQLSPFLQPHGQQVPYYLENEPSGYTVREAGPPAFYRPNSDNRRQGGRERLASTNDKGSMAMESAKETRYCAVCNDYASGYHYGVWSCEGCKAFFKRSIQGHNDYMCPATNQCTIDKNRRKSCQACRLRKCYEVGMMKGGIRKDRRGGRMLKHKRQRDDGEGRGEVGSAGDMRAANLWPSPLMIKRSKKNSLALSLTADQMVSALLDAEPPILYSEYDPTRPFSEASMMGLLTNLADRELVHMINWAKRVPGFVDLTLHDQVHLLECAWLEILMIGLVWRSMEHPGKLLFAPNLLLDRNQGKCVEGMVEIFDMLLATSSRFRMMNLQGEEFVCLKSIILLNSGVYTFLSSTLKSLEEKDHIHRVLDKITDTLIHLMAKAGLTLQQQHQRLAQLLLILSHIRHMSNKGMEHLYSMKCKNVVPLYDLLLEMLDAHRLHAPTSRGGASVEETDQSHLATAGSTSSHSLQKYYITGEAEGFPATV

The target in test [5] is Steroid hormone receptor ERR1 (Homo sapiens) (UniProt P11474). Description: ATG_ERRa_TRANS: Attagene TRANS-FACTORIAL HepG2 Assay for human Estrogen-Related Receptor alpha (ERRa) (AID 2282971). Particulars: HepG2 Attagene TRANS reporter, ERRa transactivation. Summed up:
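HepG2 cells transiently transfected with GAL4-UAS reporter units and chimeric NR-Gal4 constructs; after 24 hour compound incubation, reporter mRNA quantified by RT-PCR, fluorescent labelling and capillary electrophoresis, gain of signal versus DMSO.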

The target in test [6] is X-box-binding protein 1 (Homo sapiens) (UniProt P17861). Kind of test: ATG_Xbp1_CIS: Attagene CIS-FACTORIAL HepG2 Assay for human X-box Binding Protein 1 (XBP1) (AID 2282972; active means hit-call score of the fitted dose curve at least 0.9, where 1 is the maximum; inactive means score below 0.9). Particulars: HepG2 XBP1 cis-element reporter, Attagene multiplex; actives raise or lower the signal. A digest of the protocol: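 Human hepatoma HepG2, cis-element reporter system, 24 h treatment; mRNA quantified by RT-PCR/CE fluorescence; fit relative to DMSO.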
Sequence of X-box-binding protein 1 (Homo sapiens) (P17861 whole entry, looked up): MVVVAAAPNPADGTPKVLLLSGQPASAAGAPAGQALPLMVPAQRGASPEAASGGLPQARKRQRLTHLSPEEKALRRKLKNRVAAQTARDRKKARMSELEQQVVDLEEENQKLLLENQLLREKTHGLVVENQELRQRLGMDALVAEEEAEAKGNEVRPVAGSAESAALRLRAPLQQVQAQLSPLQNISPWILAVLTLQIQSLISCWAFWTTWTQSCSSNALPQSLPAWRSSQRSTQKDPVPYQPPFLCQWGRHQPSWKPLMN

Test [7] can be described thus: ATG_M_19_TRANS: Attagene TRANS-FACTORIAL HepG2 Assay for M19 Transcription Factor (Internal Marker) (AID 2282974). Particulars: HepG2 Attagene TRANS-FACTORIAL M19 internal marker reporter. Summed up: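 Reporter mRNA induction was measured in transfected HepG2 cells 24 h after dosing. Endpoint fitted upward relative to DMSO and serves as a background control within the multiplexed TRANS panel.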

Test [8] can be described thus: ATG_GAL4_TRANS: Attagene TRANS-FACTORIAL HepG2 Assay for GAL4 (Internal Marker) (AID 2282976). Particulars: HepG2 Attagene TRANS GAL4 internal marker reporter. A digest of the protocol:
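Background-control readout: GAL4-UAS reporter transcript in transiently transfected HepG2 cells after 24 h compound exposure. Measured by RT-PCR, 6-FAM primer extension, HpaI digest and capillary electrophoresis; gain-of-signal fit versus DMSO.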

Test [9] has as its target Oxysterols receptor LXR-alpha (Homo sapiens) (UniProt Q13133). Description: ATG_LXRa_TRANS: Attagene TRANS-FACTORIAL HepG2 Assay for human Liver X Receptor alpha (LXRa) (AID 2282980). Particulars: HepG2 Attagene TRANS reporter, LXRa transactivation. A digest of the protocol:
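HepG2 cells transiently transfected with GAL4-UAS reporter units for chimeric NR-Gal4 proteins, exposed to chemicals for 24 h. Reporter mRNA quantified by RT-PCR and capillary electrophoresis; gain of signal fitted relative to DMSO.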

For test [10], the target named is Transcriptional activator Myb (Homo sapiens) (UniProt P10242). Kind of test: ATG_Myb_CIS: Attagene CIS-FACTORIAL HepG2 Assay for human Myeloblastosis (Myb) Proto-Oncogene Transcription Factor (AID 2282986; active means hit-call score of the fitted dose curve at least 0.9, where 1 is the maximum; inactive means score below 0.9). Particulars: HepG2 Attagene CIS-FACTORIAL Myb reporter transcription; actives raise or lower the signal. Summed up: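 Transiently transfected HepG2 cells, treated 24 h. Reporter mRNA quantified by RT-PCR/capillary electrophoresis; bidirectional fit relative to DMSO.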
Sequence of Transcriptional activator Myb (Homo sapiens) (P10242 whole entry, looked up): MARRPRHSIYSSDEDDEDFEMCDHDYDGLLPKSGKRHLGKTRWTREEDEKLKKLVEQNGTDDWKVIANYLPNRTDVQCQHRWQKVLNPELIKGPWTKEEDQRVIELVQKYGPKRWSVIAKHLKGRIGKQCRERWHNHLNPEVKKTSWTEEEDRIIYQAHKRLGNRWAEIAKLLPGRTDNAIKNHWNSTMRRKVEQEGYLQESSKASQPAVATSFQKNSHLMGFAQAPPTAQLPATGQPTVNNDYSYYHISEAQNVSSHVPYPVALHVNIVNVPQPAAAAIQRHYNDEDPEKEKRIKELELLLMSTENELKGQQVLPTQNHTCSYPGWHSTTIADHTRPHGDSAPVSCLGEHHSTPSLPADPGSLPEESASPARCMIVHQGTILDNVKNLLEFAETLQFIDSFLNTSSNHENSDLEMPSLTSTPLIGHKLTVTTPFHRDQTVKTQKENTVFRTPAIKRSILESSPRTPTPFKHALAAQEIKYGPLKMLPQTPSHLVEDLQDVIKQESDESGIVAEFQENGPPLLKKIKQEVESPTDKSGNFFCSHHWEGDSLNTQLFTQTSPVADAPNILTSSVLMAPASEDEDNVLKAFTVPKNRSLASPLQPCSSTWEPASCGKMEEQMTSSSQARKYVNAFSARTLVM

The target of test [11] is Nuclear respiratory factor 1 (Homo sapiens) (UniProt Q16656). Kind of test: ATG_NRF1_CIS: Attagene CIS-FACTORIAL HepG2 Assay for human Nuclear Respiratory Factor 1 (NRF1) Orphan Gene (AID 2282987; active means hit-call score of the fitted dose curve at least 0.9, where 1 is the maximum; inactive means score below 0.9). Particulars: HepG2 NRF1 cis-element reporter, Attagene multiplex; actives raise or lower the signal. A digest of the protocol: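 Cells (HepG2, transient MRTU transfection) are exposed to compound for 24 h, then RNA isolated and reporter mRNA amplified and fluorescently labelled. Fragments are separated by capillary electrophoresis; signal change is fitted bidirectionally relative to DMSO.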
Sequence of Nuclear respiratory factor 1 (Homo sapiens) (Q16656 whole entry, looked up, the tested form may be a part): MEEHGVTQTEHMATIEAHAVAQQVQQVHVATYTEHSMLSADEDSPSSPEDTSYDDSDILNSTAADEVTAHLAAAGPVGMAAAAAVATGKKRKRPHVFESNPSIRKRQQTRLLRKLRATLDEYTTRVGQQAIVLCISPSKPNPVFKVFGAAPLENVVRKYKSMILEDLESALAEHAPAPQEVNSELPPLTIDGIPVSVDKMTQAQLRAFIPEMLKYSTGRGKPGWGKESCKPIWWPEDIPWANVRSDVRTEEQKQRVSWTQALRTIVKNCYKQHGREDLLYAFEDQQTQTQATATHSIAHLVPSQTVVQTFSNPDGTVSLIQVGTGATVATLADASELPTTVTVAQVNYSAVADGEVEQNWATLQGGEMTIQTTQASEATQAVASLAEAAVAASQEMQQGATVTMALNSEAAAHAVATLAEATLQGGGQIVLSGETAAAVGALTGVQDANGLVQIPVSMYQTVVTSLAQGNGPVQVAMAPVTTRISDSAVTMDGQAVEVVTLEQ

Test [12] deals with Estrogen-related receptor gamma (Homo sapiens) (UniProt P62508). Kind of test: ATG_ERRg_TRANS: Attagene TRANS-FACTORIAL HepG2 Assay for human Estrogen-Related Receptor gamma (ERRg) (AID 2282977).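 Further: hits increase reporter signal over DMSO so potencies reflect activators.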 Particulars: HepG2 Attagene TRANS reporter, ERRg transactivation. A digest of the protocol: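 Exogenous NR-Gal4 chimera activity measured as reporter transcript induction after 24 h in transiently transfected HepG2 cells. RNA reverse-transcribed, PCR-amplified, 6-FAM-labelled and resolved by capillary electrophoresis; increase over DMSO baseline.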

In test [13] the target is Glucocorticoid receptor (Homo sapiens) (UniProt P04150). Kind of test: ATG_GR_TRANS: Attagene TRANS-FACTORIAL HepG2 Assay for human Glucocorticoid Receptor (GR) (AID 2282978).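 Further: activators score as hits since higher reporter transcript over DMSO is fitted.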 Particulars: HepG2 Attagene TRANS GR reporter, mRNA transcription. A digest of the protocol:
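Reporter transcript levels, detected by fluorescence after RT-PCR and capillary electrophoresis, served as the endpoint. HepG2 cells bearing transfected GAL4-UAS reporters responsive to NR-GAL4 chimeras were incubated with compound 24 h; DMSO defined baseline.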

In test [14] the target is Oxysterols receptor LXR-beta (Homo sapiens) (UniProt P55055). Description: ATG_LXRb_TRANS: Attagene TRANS-FACTORIAL HepG2 Assay for human Liver X Receptor beta (LXRb) (AID 2282981). Particulars: HepG2 Attagene TRANS GAL4-LXRb reporter, mRNA. A digest of the protocol: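 Multiplexed reporter assay, HepG2, 24 h dosing. Fluorescence of labelled RT-PCR products after capillary electrophoresis gives transcript level; positive fitting direction relative to DMSO.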
Sequence of Oxysterols receptor LXR-beta (Homo sapiens) (P55055 whole entry, looked up, the tested form may be a part): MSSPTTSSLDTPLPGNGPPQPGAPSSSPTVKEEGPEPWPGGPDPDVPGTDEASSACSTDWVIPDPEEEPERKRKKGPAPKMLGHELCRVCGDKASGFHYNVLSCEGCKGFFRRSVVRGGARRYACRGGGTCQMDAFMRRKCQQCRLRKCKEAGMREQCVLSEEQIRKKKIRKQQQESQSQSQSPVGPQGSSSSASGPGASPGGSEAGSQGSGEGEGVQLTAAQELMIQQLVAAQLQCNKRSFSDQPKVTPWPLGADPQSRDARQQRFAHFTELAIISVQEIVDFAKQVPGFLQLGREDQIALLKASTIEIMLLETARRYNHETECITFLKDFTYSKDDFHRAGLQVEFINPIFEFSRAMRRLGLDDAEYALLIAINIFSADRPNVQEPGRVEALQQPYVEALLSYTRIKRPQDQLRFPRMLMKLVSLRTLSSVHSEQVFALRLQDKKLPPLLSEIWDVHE

Test [15] concerns the target Hepatocyte nuclear factor 4-alpha (Homo sapiens) (UniProt P41235). Description: ATG_HNF4a_TRANS: Attagene TRANS-FACTORIAL HepG2 Assay for human Hepatocyte Nuclear Factor 4 alpha (HNF4a) (AID 2282982). Particulars: HepG2 HNF4a transactivation reporter, mRNA readout. A digest of the protocol:
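Endpoint reflects transcriptional activation of a GAL4-UAS reporter by an HNF4a-GAL4 chimera in transfected HepG2 cells, 24 h post-dosing. Fluorescence from RT-PCR products separated by capillary electrophoresis; DMSO baseline.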

Test [16] in a line: ATG_M_06_TRANS: Attagene TRANS-FACTORIAL HepG2 Assay for M06 Transcription Factor (Internal Marker) (AID 2282983). Particulars: HepG2 Attagene TRANS M06 internal marker reporter. A digest of the protocol: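 mRNA levels of a reporter transcript, quantified as FAM fluorescence on capillary electrophoresis, served as readout. HepG2 cells expressing exogenous GAL4-chimera reporter constructs were exposed for 24 h. Gain of signal over DMSO was evaluated.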

A short description of test [17]: ATG_M_32_TRANS: Attagene TRANS-FACTORIAL HepG2 Assay for M32 Transcription Factor (Internal Marker) (AID 2282984). Particulars: HepG2 Attagene TRANS M32 internal marker reporter. Summed up: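 Internal-marker readout from a multiplexed transcription reporter panel. HepG2 cells were transfected with GAL4-UAS reporter units, treated 24 hours, and reporter transcript levels determined by fluorescence after RT-PCR and capillary separation.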

Test [18] has as its target Nuclear receptor subfamily 4 group A member 2 (Homo sapiens) (UniProt P43354). Description: ATG_NURR1_TRANS: Attagene TRANS-FACTORIAL HepG2 Assay for human Nuclear Receptor Related Protein 1 (NURR1) (AID 2282985). Particulars: HepG2 Attagene TRANS reporter, mRNA readout. A digest of the protocol: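 Endpoint: reporter mRNA increase relative to DMSO. HepG2 cells transfected with reporter units, treated 24 h; RNA processed by RT-PCR, labelling, HpaI digestion and capillary electrophoresis.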

For test [19], the target named is Bile acid receptor (Homo sapiens) (UniProt Q96RI1). Kind of test: ATG_FXR_TRANS: Attagene TRANS-FACTORIAL HepG2 Assay for Farnesoid X Receptor (FXR) (AID 2282979).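 Further: hits raise reporter mRNA above DMSO so AC50 marks FXR activation.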 Particulars: HepG2 Attagene TRANS FXR-GAL4 reporter transcription. Summed up:
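HepG2 cells were transiently transfected with GAL4-UAS reporters driven by chimeric NR-Gal4 proteins and dosed for 24 h. Reporter mRNA was quantified by RT-PCR, fluorescent labelling, HpaI digestion and capillary electrophoresis, with gain of signal scored versus DMSO.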

Sequence of Oxysterols receptor LXR-alpha (Homo sapiens) (Q13133 whole entry, looked up, the tested form may be a part): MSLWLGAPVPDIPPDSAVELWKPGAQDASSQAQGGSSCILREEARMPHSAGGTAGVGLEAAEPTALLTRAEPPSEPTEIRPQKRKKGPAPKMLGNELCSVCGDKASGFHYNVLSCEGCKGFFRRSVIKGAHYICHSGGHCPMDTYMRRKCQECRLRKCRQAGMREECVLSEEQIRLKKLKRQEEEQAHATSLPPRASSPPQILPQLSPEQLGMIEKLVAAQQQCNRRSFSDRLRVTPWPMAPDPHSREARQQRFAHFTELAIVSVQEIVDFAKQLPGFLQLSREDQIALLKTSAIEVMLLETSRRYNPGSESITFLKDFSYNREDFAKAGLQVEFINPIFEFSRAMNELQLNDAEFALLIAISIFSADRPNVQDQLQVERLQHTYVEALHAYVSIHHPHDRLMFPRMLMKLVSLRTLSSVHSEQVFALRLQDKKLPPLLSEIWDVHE
Sequence of Steroid hormone receptor ERR1 (Homo sapiens) (P11474 whole entry, looked up, the tested form may be a part): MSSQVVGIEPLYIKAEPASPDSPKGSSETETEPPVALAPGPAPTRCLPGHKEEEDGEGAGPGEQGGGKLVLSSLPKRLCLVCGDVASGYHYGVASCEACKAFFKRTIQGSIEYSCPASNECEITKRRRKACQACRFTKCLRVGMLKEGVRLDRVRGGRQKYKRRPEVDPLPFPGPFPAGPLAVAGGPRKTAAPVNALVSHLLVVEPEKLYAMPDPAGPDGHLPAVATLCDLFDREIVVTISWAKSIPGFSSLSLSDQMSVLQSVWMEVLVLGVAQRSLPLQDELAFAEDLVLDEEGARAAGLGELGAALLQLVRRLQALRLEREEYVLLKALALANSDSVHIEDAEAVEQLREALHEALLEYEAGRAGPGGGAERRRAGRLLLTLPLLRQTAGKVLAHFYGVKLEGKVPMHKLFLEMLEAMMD
Sequence of Bile acid receptor (Homo sapiens) (Q96RI1 whole entry, looked up, the tested form may be a part): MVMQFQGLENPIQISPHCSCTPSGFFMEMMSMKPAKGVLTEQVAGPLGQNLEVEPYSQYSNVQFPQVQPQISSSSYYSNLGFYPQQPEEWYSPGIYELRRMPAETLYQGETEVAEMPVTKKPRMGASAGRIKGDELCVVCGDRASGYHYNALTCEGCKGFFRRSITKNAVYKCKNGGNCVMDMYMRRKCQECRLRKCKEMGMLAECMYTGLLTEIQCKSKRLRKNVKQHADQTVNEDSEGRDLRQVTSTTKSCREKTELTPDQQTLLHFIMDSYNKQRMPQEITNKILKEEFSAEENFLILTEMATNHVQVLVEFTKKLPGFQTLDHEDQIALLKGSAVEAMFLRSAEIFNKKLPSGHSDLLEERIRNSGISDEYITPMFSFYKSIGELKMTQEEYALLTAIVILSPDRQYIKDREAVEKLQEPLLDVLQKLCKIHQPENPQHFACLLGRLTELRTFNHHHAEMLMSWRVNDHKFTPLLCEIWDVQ
Sequence of Nuclear receptor subfamily 4 group A member 2 (Homo sapiens) (P43354 whole entry, looked up): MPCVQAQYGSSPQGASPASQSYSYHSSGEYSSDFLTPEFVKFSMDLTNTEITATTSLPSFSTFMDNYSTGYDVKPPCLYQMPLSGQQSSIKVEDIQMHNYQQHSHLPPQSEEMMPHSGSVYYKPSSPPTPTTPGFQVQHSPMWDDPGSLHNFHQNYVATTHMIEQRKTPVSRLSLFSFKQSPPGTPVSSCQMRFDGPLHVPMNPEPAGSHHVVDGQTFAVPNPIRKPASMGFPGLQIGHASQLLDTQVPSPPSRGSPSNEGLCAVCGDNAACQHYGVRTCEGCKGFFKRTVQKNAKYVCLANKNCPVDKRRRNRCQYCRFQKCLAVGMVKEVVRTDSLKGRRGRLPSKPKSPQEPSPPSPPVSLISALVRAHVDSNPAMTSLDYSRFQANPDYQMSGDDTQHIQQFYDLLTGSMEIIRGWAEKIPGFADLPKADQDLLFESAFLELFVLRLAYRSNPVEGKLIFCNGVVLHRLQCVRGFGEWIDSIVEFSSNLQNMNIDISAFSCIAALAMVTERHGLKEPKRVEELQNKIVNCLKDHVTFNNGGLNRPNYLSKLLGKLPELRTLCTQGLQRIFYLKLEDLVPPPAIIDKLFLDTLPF
Sequence of Hepatocyte nuclear factor 4-alpha (Homo sapiens) (P41235 whole entry, looked up, the tested form may be a part): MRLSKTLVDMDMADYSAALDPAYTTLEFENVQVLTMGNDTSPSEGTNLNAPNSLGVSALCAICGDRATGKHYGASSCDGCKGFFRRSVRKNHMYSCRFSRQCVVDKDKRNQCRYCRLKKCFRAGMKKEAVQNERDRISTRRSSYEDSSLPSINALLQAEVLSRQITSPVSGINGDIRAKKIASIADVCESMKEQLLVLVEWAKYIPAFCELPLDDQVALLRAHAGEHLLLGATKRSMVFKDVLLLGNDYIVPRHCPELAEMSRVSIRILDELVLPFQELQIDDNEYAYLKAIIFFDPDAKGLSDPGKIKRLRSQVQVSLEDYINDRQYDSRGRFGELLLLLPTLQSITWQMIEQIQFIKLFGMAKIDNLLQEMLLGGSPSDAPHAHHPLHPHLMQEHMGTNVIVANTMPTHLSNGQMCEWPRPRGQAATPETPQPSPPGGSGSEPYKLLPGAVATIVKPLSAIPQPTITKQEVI

In the case of `CC/C=C\CCOC(=O)CCCCC`, the compound was classed as inactive in test [1], in [2], in [3], in test [4], in [5] and in test [6]. For the same compound, the outcome in test [7], in test [8], in test [9], in test [10] and in test [11] was inactive.

`O=C(c1ccccc1)c1ccc(O)c(O)c1O`: the outcome in test [1], in test [2], in test [3], in test [5], in test [6] and in [8] was inactive. Also, the call in test [12], in test [13], in test [9], in [14], in test [15] and in [16] was inactive. For the same compound, the result in test [17] and in [11] was inactive. Besides, the AC50 (in general, the concentration giving half of the maximal activity seen) in [4] is 27.3 µM (active).

Turning to `C=C(C)CCO`, the call in test [1], in [3], in test [4], in [6], in test [8] and in [13] was inactive. Further, the call in [9], in test [14], in test [16], in test [17], in test [18] and in test [11] was inactive. Further, the AC50 in test [2] is 0.316 µM (active).

As for `Cc1cc(C)c(C)cc1C`, the outcome in test [1], in test [2], in test [3], in test [4], in test [6] and in test [7] was inactive. Further, the call in test [15], in [17], in test [10] and in test [11] was inactive.

`O=[N+]([O-])c1ccc(CO)cc1`: the result in [1], in [2], in test [3], in test [4], in [6] and in test [8] was inactive. Further, the result in test [13], in test [16], in [17] and in test [18] was inactive.

`CC(C)c1ccc(C#N)cc1`: the result in [1], in [2], in test [3], in [4], in test [5] and in test [6] was inactive. Further, the call in test [7], in test [8], in test [9] and in [11] was inactive.

In the case of `CCc1c(C(=O)O)c(=O)cnn1-c1ccc(Cl)cc1`, the outcome in test [1], in test [2], in test [3], in [4], in [6] and in test [7] was inactive. Moreover, the result in test [8], in [12], in [19], in test [17], in test [18] and in [10] was inactive. Moreover, the call in test [11] was inactive.

As to `C=CC(=O)OCC(Br)CBr` (stereo unspecified), the outcome in test [1], in test [6], in test [7], in test [19], in [17] and in test [18] was inactive. Also, the outcome in test [10] and in test [11] was inactive. The AC50 in [2] was 0.39 µM (active); in test [3] it was 26.3 µM (active); in test [4] it was 100 µM (active).

As for `C1=CCCC1`, the compound was classed as inactive in test [1], in test [2], in test [3], in test [4], in [6] and in test [7]. The compound was called inactive in [19], in [16], in test [17], in [10] and in test [11].

`COC(=O)c1c(C)cc(O)c(C)c1O`: the call in test [1], in test [2], in [3], in test [6], in [7] and in test [8] was inactive. Besides, the compound was classed as inactive in test [14], in test [16], in test [17], in test [10] and in test [11]. The concentration at half-maximal activity (AC50) in test [4] was 38.7 µM (active).

The values above are taken from PubChem BioAssay (EPA / NIEHS).
